Measurements reported in the supplement of paper PMC12645437, “Orthogonal IMiD-Degron Pairs Induce Selective Protein Degradation in Cells” (ACS Chemical Biology, 2025).
In all, about 8,300 sequences were measured (“log2 fold change of degron read counts, EGFP-low vs EGFP+ sorted cells (limma voom), compound-induced degradation”: median about -1.1, highest 2% from about 3.2 on). The entries come from a sample that favours the highest values as a whole.

T1: CRBN, Q96SW2
T1 chain: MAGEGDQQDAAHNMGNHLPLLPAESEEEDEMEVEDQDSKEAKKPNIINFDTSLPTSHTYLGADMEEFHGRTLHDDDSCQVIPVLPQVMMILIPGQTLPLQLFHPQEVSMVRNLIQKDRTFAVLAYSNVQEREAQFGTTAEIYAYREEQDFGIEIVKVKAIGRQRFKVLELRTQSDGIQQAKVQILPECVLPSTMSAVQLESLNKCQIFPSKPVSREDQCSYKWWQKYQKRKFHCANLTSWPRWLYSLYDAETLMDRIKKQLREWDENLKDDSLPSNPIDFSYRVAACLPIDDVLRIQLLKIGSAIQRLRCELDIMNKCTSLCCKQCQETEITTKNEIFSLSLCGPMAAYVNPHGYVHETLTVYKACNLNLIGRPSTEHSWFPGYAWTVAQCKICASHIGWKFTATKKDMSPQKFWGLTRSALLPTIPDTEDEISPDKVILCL


Target: T1, CRBN, Q96SW2
Experiment: log2 fold change of degron read counts, EGFP-low vs EGFP+ sorted cells (limma voom), compound-induced degradation; higher = more compound-induced degradation of the degron-EGFP fusion; degrons are variants of IKZF1/3 zinc finger 2; compound dose not given here
Conditions: Jurkat, 18 h
[1] = compound: compound 19 (5-tert-butyl-thalidomide)
[2] = compound: compound 22 (5-morpholino-thalidomide)
[3] = compound: compound 33 (diphenyl IMiD analogue)
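Note: pooled lentiviral library of zinc finger degron-EGFP fusions in mCherry-positive Jurkat cells, FACS-sorted after compound exposure, with degron abundance counted by next-generation sequencing.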

Row | Sequence | log2 fold change of degron read counts [1] | log2 fold change of degron read counts [2] | log2 fold change of degron read counts [3] | log2 fold change of degron read counts (compound: thalidomide)
1 | FDCPICGRVFTQKGNLLRHIKL [46F_47D_49P_50I_52G_53R_54V_55F_67L_, Q9UKT9] | -0.729 | -0.635 | 1.53 | 1.97
2 | FLCNVCGAAFTQKGNLLRHIKL [46F_47L_49N_50V_52G_53A_54A_55F_67L_, Q9UKT9] | -1.6 | -2.27 | -0.522 | -0.568
3 | FNCEICGAAFTQKGNLLRHIKL [46F_47N_49E_50I_52G_53A_54A_55F_67L_, Q9UKT9] | 3.08 | 1.75 | 0.0717 | 0.718
4 | FTCEICGAAFTQKGNLLRHIKL [46F_47T_49E_50I_52G_53A_54A_55F_67L_, Q9UKT9] | 3.16 | 3.21 | 2.33 | 3.02
5 | FCCEICGAAFTQKGNLLRHIKL [46F_47C_49E_50I_52G_53A_54A_55F_67L_, Q9UKT9] | 3.72 | 3.1 | 2.29 | 2.46
6 | FKCEICGAAFTQKGNLLRHIKL [46F_47K_49E_50I_52G_53A_54A_55F_67L_, Q9UKT9] | 2.15 | -0.809 | -1.83 | 0.606
7 | FSCEICGAAFTQKGNLLRHIKL [46F_47S_49E_50I_52G_53A_54A_55F_67L_, Q9UKT9] | 3.56 | 2.95 | 2.24 | 2.15
8 | FACNVCGAMFTQKGNLLRHIKL [46F_47A_49N_50V_52G_53A_54M_55F_67L_, Q9UKT9] | 0.511 | -0.724 | -0.968 | -1.44
9 | FFCDQCGAAFTQKGNLLRHIKL [46F_47F_49D_50Q_52G_53A_54A_55F_67L_, Q9UKT9] | 0.0639 | -0.343 | -0.617 | -2.46
10 | LKCEICGFVCTQKGNLLRHIKL [46L_47K_49E_50I_52G_53F_54V_55C_67L_, Q9UKT9] | -1.72 | -2.04 | -2.48 | -0.691
11 | LFCEICGFVCTQKGNLLRHIKL [46L_47F_49E_50I_52G_53F_54V_55C_67L_, Q9UKT9] | 3.27 | 3.45 | 1.38 | 1.31
12 | LYCEICGFVCTQKGNLLRHIKL [46L_47Y_49E_50I_52G_53F_54V_55C_67L_, Q9UKT9] | 3.3 | 3.29 | 2.43 | 0.954
13 | LQCEICGFVCTQKGNLLRHIKL [46L_47Q_49E_50I_52G_53F_54V_55C_67L_, Q9UKT9] | -0.0768 | 1.31 | 1.38 | 3.4
14 | LSCEICGFVCTQKGNLLRHIKL [46L_47S_49E_50I_52G_53F_54V_55C_67L_, Q9UKT9] | 1.2 | 1.38 | 0.553 | 0.403
15 | LACEICGFVCTQKGNLLRHIKL [46L_47A_49E_50I_52G_53F_54V_55C_67L_, Q9UKT9] | 2.04 | 1.25 | -0.215 | -0.0645
16 | LCCEICGFVCTQKGNLLRHIKL [46L_47C_49E_50I_52G_53F_54V_55C_67L_, Q9UKT9] | 0.511 | 0.955 | 1.53 | 1.13
17 | LLCEICGFVCTQKGNLLRHIKL [46L_47L_49E_50I_52G_53F_54V_55C_67L_, Q9UKT9] | -0.934 | -1.38 | 0.0357 | 1.04
18 | LWCEICGFVCTQKGNLLRHIKL [46L_47W_49E_50I_52G_53F_54V_55C_67L_, Q9UKT9] | 2.88 | 3.17 | 2.26 | 0.659
